Consider 52 molecules from PubChem BioAssay AID651820 (National Center for Advancing Translational Sciences (NCATS), 2012).

The campaign covered roughly 340,000 compounds. About 12,000 (3.5%) were called active. Roughly 18% stayed inconclusive and do not appear here. Calls come from the whole dose curve; as a rule, active = well fitted inhibition curve with a large enough effect; inconclusive = small, poorly fitted or top-dose-only effect, or another doubt; inactive = no such curve, though single readings can be large or run the other way. Only a selection was taken, and actives are over-represented in it overall.
% is set by controls: 0 for no effect and ±100 for the full control effect; potency is the fitted concentration of half-maximal effect.

The assay is described as follows: qHTS Assay for Inhibitors of Hepatitis C Virus (HCV). The settings on record: Huh7.5.1 HCVcc-Cre infection, luciferase reporter, 44 h; series mostly up to 41.8 µM; activity change, negative = inhibition: at the top concentration. The method, boiled down:
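Infectious HCV cell culture screen: compound-treated cells (1,000/well, pre-plated 4 h) are infected with HCVcc-Cre at roughly 0.5 moi and grown 44 h. Infection is quantified by luciferase signal after 15 min substrate incubation at room temperature.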
Background: Quantitative high-throughput screening tests each substance at several concentrations.
Turning to `CC(=O)c1cccc(-c2ccc(CN3C(CC(C)C)C(=O)N(Cc4cn(CC5CCCCC5)nn4)CCS3(=O)=O)cc2)c1` (configuration not stated), the activity change, negative = inhibition is -21% [at 8.37 µM] (inactive).
For the molecule `CCC(C)N1C(=S)SC(C)(C)C1N(O)C(=O)NC1CCCCC1` (configuration not stated), the “activity change, negative = inhibition” value was 23% (inactive).
On the same count and under the same terms, then `COCC(C)NCc1cc(Br)ccc1OC` (configuration not stated), with 25.2% (inactive); and `O=C(N/N=C/c1cc(Br)c(O)c([N+](=O)[O-])c1)C(O)(c1ccccc1)c1ccccc1`, with 1.49% (inactive).
As to `COc1ccc(Cl)cc1NC(=O)COc1ccc2c(c1)OCO2`, the “activity change, negative = inhibition” value was -5.11% (inactive).
Take `Clc1ccc(C2=CSC3=Nc4cccc5cccc(c45)N23)cc1`: the Potency is 5.01 µM (active).
Regarding `O=S(=O)(NC1CC1)c1ccc2c3c(cccc13)CC2`, the “activity change, negative = inhibition” value is -28% (inactive).
For `N=c1n(Cc2ccc(Cl)cc2)c2ccccc2n1CC(O)c1ccco1` (configuration not stated), the Potency is 11.2 µM (active).
Regarding `Cc1ccc2nc(/C(C#N)=C\c3ccc(OC(=O)c4cccs4)cc3)[nH]c2c1`, the Potency is 1.78 µM (active).
For the molecule `C=CC[C@@H](CC(=O)N[C@@H](CO)Cc1ccccc1)C(=O)N[C@H](COC(=O)[C@H](CC=C)CC(=O)OC(C)(C)C)Cc1ccccc1`, the “activity change, negative = inhibition” value was 22.3% (inactive).
Still for that read-out and setting: in the case of `Cn1nnnc1SCC(=O)Nc1nc2ccccc2s1` it was -9.51% (inactive).
Regarding `CCN(CC)CCCNC(=O)c1c(O)c2cc(F)cc3c2n(c1=O)C(C)CC3` (configuration not stated), the Potency was 10 µM (active).
In the case of `COc1cccc2sc(N(CCCN(C)C)C(=O)CCS(=O)(=O)c3ccccc3)nc12`, the “activity change, negative = inhibition” value is 17.2% (inactive).
On to `O=C(NCC1CCCO1)c1cc2c([nH]c3ccccc32)c(-c2ccc(F)cc2)n1` (configuration not stated), for which the Potency is 1.58 µM (active).
On to `Cc1cnc(NC(=O)c2ccccn2)s1`, for which the Potency was 10 µM (active).
Turning to `CCN1C[C@@H]2[C@@H]3C(=O)N(C)C(=O)[C@@H]3[C@](C)(C1=O)N2C(=O)c1ccccc1`, the “activity change, negative = inhibition” value was 9.82% (inactive).
With `Cc1cccc(N2CCN(C(=O)c3cccc(S(=O)(=O)N4CCc5ccccc5C4)c3)CC2C)c1` (configuration not stated), the Potency was 7.08 µM (active).
In the case of `Cc1ccc(C)c(-c2nnc(NC(=O)CS(=O)(=O)c3ccccc3)o2)c1`, the “activity change, negative = inhibition” value was 10% (inactive).
With `CC(=O)Oc1ccc(OC(C)=O)c2c1C1C=CC2CC1`, the “activity change, negative = inhibition” value is -24.3% (inactive).
As to `Cc1ccc(Cc2cnc(NC(=O)/C(C#N)=C/c3ccc(-c4cccc([N+](=O)[O-])c4)o3)s2)cc1`, the “activity change, negative = inhibition” value is -8.13% (inactive).
With `CCc1ccc(C(=O)N2CCN(S(=O)(=O)c3sc(C(=O)O)c(C)c3C(=O)O)CC2)cc1`, the “activity change, negative = inhibition” value was -13.4% (inactive).
For the molecule `Cc1ccc(C)c(N2CCN(C(=O)CCc3nc4ccccc4[nH]3)CC2)c1`, the activity change, negative = inhibition is 3.71% [at 8.37 µM] (inactive).
Still for that read-out and setting: in the case of `CSCCC(NC(=O)c1ccco1)C(=O)NCCc1ccc(F)cc1` (configuration not stated) it was 6% (inactive).
On to `N=c1c2c(-c3ccccc3)c(-c3ccccc3)oc2ncn1Cc1ccco1`, for which the Potency is 6.31 µM (active).
For `C=CCNC(=O)/C(=C\c1cccc([N+](=O)[O-])c1)NC(=O)c1ccccc1`, the “activity change, negative = inhibition” value is -1.28% (inactive).
For the molecule `CC(=O)N1c2ccc(S(=O)(=O)N3CCCC(C(=O)NCc4ccc(Cl)cc4)C3)cc2CC1C` (configuration not stated), the Potency is 5.62 µM (active).
With `CCN1CCN(c2c(Cl)cccc2NC(=O)c2ccc(Br)o2)CC1`, the “activity change, negative = inhibition” value is -19.6% (inactive).
Turning to `CCCCn1c(SCC(=O)N2CCC(C(=O)OCC)CC2)nc2cc(S(N)(=O)=O)ccc21`, the “activity change, negative = inhibition” value is -7.54% (inactive).
On the same count and under the same terms, in the case of `CC(C)(C)c1nc(NCC2CCCO2)c2nnn(Cc3ccccc3)c2n1` (configuration not stated) it was -19.2% (inactive); in that of `CCn1c(SCC(=O)NCC2CCCO2)nc2cc(S(=O)(=O)N3CCCCC3)ccc21` (configuration not stated), -16.5% (inactive).
As for `COc1ccc(-c2c(C)cc3oc(=O)cc(-c4ccccc4)c3c2C)cc1C=O`, the “activity change, negative = inhibition” value was -7.87% (inactive).
On to `O=C(NCCc1ccc(F)cc1)c1n[nH]c2ccccc12`, for which the “activity change, negative = inhibition” value is -2.17% (inactive).
Turning to `COc1ccc2nc(N3C(=O)C(O)=C(C(=O)c4ccco4)C3c3ccco3)sc2c1` (configuration not stated), the “activity change, negative = inhibition” value is 0.823% (inactive).
On to `Cc1cccc(N=C2NC(=O)/C(=C/c3cn(C)c4ccccc34)S2)c1`, for which the Potency is 14.1 µM (active).
Consider `COc1cccc(OC)c1C(=O)NC(=S)N1C[C@H]2C[C@H](C1)c1cccc(=O)n1C2`, for which the “activity change, negative = inhibition” value was 24.9% (inactive).
As for `NC(=O)C1(Nc2ccc(-c3ccccc3)cc2)CCCC1`, the “activity change, negative = inhibition” value is -9.54% (inactive).
For `Cc1cccc(CC2(O)C(=O)Nc3ccccc32)n1` (configuration not stated), the “activity change, negative = inhibition” value is 4.09% (inactive).
For the molecule `c1ccc(-c2nnc(N3CCOCC3)c3ccccc23)cc1`, the “activity change, negative = inhibition” value was -6.08% (inactive).
With `Cc1n[nH]c(=O)c2c(NC(=O)COC(=O)c3ncc(Cl)c(Cl)c3Cl)oc(C)c12`, the “activity change, negative = inhibition” value was 10.5% (inactive).
Still for that read-out and setting: then `Cc1ccc(C(=O)Nc2ncccc2C)cc1S(=O)(=O)N1CCOCC1`, with 11% (inactive); and `COc1ccccc1CNC(=O)c1ccc(N(C)S(=O)(=O)c2ccc(C)cc2)cc1`, with 10.7% (inactive).
For the molecule `COc1cccc(CNC(=O)COc2cc(O)c3c(c2)OC(C)(C)CC3=O)c1`, the Potency was 5.01 µM (active).
In the case of `COc1ccccc1-c1nnc(-c2ccc(F)cc2)o1`, the “activity change, negative = inhibition” value is 2.16% (inactive).
Still for that read-out and setting: in the case of `COC1=NC2=NCCN2C(OC)=N1` it was -0.005% (inactive); in that of `FC(F)(F)c1cccc(Nc2ncnc3ccccc23)c1`, -26.2% (inactive); in that of `CC[C@]12c3[nH]c4ccc(Cl)cc4c3CCN1C(=O)[C@@H](CC(=O)NCCN1CCOCC1)C[C@@H]2C(=O)N1CCN(C(=O)C2CC2)CC1`, 17.4% (inactive).
As to `O=C(COc1coc(CN2CCN(c3ccccc3F)CC2)cc1=O)N1CCc2ccccc21`, the activity change, negative = inhibition is 13.6% [at 8.37 µM] (inactive).
As for `C#CC(C)(C)NC(=O)CSc1nc2c(c(=O)n(C)c(=O)n2C)n1CCCC`, the “activity change, negative = inhibition” value is -15.9% (inactive).
Regarding `CC(=O)Nc1ccc(NC(=O)CSc2nnc(C3CC3)n2-c2ccccc2)cc1`, the “activity change, negative = inhibition” value is -9.37% (inactive).
Same read-out and setting: in the case of `Cc1ccsc1C(=O)NCCc1ccco1` it was 0.166% (inactive); in that of `COc1ccccc1OCC(O)CN1CCOCC1` (configuration not stated), 27.6% (inactive); in that of `Cc1ccc(NC(=O)C(C)OC(=O)C2CC3CCCC(C2)C3=O)cc1S(=O)(=O)N1CCOCC1` (configuration not stated), 7.06% (inactive).
